# According to PubChem BioAssay (EPA / NIEHS):
# Inconclusive results are not listed. The source made the active and inactive calls. The calls were made as follows, unless noted: active = hit-call score of the fitted dose curve at least 0.9, where 1 is the maximum; inactive = score below 0.9.
# Legend:
# [1] = biological target: Paired box protein Pax-6 (Homo sapiens) (UniProt P26367); assay: ATG_Pax6_CIS: Attagene CIS-FACTORIAL HepG2 Assay for human Paired Box 6 (PAX6) (AID 2282956); conditions: HepG2 CIS-FACTORIAL PAX6 reporter transcription, RNA readout; actives raise or lower the signal
# Chain of Paired box protein Pax-6 (Homo sapiens) (P26367 whole entry, looked up): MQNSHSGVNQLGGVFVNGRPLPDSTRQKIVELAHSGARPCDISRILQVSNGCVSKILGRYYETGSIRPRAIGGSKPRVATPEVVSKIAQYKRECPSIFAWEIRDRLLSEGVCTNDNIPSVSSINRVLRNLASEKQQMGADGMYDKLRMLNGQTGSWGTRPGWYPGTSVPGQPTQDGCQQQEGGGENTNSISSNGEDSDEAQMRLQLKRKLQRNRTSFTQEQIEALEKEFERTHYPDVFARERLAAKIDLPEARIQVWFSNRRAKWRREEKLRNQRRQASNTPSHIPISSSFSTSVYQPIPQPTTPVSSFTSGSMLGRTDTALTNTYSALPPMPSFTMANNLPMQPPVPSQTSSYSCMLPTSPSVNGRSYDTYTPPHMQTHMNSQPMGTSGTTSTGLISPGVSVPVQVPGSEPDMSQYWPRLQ
# How it was run: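 HepG2 cells transiently transfected with multiplexed cis-promoter reporter units (endogenous TF activity) were dosed for 24 h. Reporter mRNA was quantified by RT-PCR, 6-FAM labeling, HpaI digestion and capillary electrophoresis; bidirectional fitting versus DMSO baseline.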
# [2] = ATG_PXRE_CIS: Attagene CIS-FACTORIAL HepG2 Assay for human Pregnane X Receptor Element (PXRE) (AID 2282957); conditions: HepG2 Attagene CIS-FACTORIAL PXRE reporter, mRNA; actives raise or lower the signal
# How it was run: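 Multiplexed cis-reporter assay in transiently transfected human HepG2 cells; 24 h chemical exposure. Reporter transcripts quantified by RT-PCR with fluorescent labeling and capillary electrophoresis.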
# [3] = ATG_PPRE_CIS: Attagene CIS-FACTORIAL HepG2 Assay for human Peroxisome Proliferator-activated Response Element (PPRE) (AID 2282958); conditions: HepG2 PPRE cis-element reporter, Attagene transcription factor profiling; actives raise or lower the signal
# How it was run: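 DMSO served as negative control and baseline for bidirectional curve fitting. Signal came from PPRE-regulated reporter mRNA in HepG2 cells, measured 24 h post-dosing by RT-PCR, 6-FAM primer extension and capillary electrophoresis.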
# [4] = ATG_RORE_CIS: Attagene CIS-FACTORIAL HepG2 Assay for human RAR-related Orphan Receptor Element (RORE) (AID 2282959); conditions: HepG2 Attagene cis-factorial RORE reporter, mRNA; actives raise or lower the signal
# How it was run: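 Transfect HepG2 with MRTUs; treat 24 h; extract RNA; RT with oligo(dT); PCR with reporter-specific primers; 6-FAM primer extension; HpaI digest 2 h at 37 C; capillary electrophoresis. Fit vs DMSO, bidirectional.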
# [5] = ATG_Sox_CIS: Attagene CIS-FACTORIAL HepG2 Assay for human SRY-box transcription factor (SOX) (AID 2282960); conditions: HepG2 Attagene cis-factorial SOX reporter, mRNA; actives raise or lower the signal
# How it was run: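 Fluorescence-labelled cDNA fragments from reporter transcripts, sized by CE, give the signal. Cells: HepG2, transiently transfected with cis-regulated reporter units. Exposure 24 h; DMSO negative control; bidirectional curve fitting.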
# [6] = biological target: Transcription factor Sp1 (Homo sapiens) (UniProt P08047); assay: ATG_Sp1_CIS: Attagene CIS-FACTORIAL HepG2 Assay for human Specificity Protein 1 (Sp1) (AID 2282961); conditions: HepG2 Sp1 cis-reporter transcription, actives raise or lower the signal
# Chain of Transcription factor Sp1 (Homo sapiens) (P08047 whole entry, looked up): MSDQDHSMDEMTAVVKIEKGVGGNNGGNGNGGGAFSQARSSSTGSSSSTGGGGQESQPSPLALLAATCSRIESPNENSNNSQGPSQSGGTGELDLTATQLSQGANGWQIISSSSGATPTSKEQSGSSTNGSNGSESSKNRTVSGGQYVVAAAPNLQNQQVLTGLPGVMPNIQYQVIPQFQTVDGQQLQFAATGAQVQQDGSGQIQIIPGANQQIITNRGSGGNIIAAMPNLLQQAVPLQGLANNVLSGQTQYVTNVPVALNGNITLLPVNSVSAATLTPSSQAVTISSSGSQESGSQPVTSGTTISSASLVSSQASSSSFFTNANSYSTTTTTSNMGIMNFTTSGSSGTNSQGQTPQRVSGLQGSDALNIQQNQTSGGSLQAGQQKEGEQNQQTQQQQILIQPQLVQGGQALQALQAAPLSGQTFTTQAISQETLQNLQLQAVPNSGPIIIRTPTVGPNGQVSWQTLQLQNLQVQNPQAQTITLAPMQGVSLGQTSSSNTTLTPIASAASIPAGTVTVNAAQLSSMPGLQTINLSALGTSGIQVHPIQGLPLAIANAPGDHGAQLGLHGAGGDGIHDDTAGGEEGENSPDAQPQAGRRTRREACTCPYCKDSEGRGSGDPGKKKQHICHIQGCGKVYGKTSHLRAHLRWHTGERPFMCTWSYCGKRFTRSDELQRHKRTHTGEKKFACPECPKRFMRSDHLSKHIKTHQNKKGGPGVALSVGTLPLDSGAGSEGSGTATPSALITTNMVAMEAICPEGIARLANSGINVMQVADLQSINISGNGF
# How it was run: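 Chemicals are dosed onto HepG2 cells transfected with multiple cis-promoter reporter constructs, and after 24 h reporter RNA is reverse-transcribed, PCR-amplified and resolved by capillary electrophoresis for fluorescence quantitation; activity is scored up or down against DMSO.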
# [7] = ATG_SREBP_CIS: Attagene CIS-FACTORIAL HepG2 Assay for human Sterol Regulatory Element Binding (SREBP) (AID 2282962); conditions: HepG2 Attagene cis-factorial SREBP reporter, mRNA; actives raise or lower the signal
# How it was run: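 HepG2 cells transiently transfected with multiplexed cis-element reporter units report endogenous transcription factor activity. After 24 h of chemical exposure, reporter mRNA was quantified by RT-PCR, 6-FAM labelling, HpaI digestion and capillary electrophoresis; bidirectional fits used DMSO as baseline.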
# [8] = biological target: Signal transducer and activator of transcription 3 (Homo sapiens) (UniProt P40763); assay: ATG_STAT3_CIS: Attagene CIS-FACTORIAL HepG2 Assay for human Signal Transducer and Activator of Transcription 3 (STAT3) (AID 2282963); conditions: HepG2, Attagene cis-factorial STAT3 reporter transcription; actives raise or lower the signal
# Chain of Signal transducer and activator of transcription 3 (Homo sapiens) (P40763 whole entry, looked up): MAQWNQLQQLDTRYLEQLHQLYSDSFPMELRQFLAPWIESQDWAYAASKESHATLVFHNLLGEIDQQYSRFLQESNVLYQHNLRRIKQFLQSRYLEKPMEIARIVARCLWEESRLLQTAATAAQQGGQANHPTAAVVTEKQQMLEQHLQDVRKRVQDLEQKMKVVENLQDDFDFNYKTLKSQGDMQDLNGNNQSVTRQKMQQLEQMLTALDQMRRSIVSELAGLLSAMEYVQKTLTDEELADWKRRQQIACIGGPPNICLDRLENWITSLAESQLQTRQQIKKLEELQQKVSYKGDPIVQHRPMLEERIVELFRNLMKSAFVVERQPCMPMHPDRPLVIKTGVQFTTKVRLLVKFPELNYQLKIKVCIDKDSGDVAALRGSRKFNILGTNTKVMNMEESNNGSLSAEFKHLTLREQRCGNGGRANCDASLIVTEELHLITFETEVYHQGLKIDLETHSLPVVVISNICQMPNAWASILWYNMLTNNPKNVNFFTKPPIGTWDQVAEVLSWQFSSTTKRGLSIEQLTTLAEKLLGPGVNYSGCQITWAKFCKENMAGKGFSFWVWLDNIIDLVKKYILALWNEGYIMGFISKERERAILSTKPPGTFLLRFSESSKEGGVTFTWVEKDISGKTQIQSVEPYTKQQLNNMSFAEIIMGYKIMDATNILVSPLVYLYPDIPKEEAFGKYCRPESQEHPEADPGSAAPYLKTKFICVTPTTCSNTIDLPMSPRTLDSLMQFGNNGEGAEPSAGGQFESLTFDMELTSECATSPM
# How it was run: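 HepG2 cells transiently transfected with cis-element-driven multiple reporter transcription units; after 24 h chemical exposure, reporter mRNA measured by RT-PCR, 6-FAM primer-extension labelling, HpaI digestion and capillary electrophoresis. Bidirectional fitting versus DMSO baseline.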
# [9] = ATG_TA_CIS: Attagene CIS-FACTORIAL HepG2 Assay for human TA Basal Promoter (AID 2282964); conditions: HepG2 Attagene CIS-factorial TA basal promoter reporter; actives raise or lower the signal
# How it was run: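 Cis-factorial format in HepG2: reporters report endogenous factors, not chimeric Gal4 fusions. After 24 h treatment, reporter transcripts were measured by RT-PCR-capillary electrophoresis fluorescence, analysed bidirectionally versus DMSO.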
# [10] = ATG_TCF_b_cat_CIS: Attagene CIS-FACTORIAL HepG2 Assay for human T-Cell-Factor with beta-catenin (TCF/b-cat) (AID 2282965); conditions: HepG2 TCF/beta-catenin cis-reporter transcription, actives raise or lower the signal
# How it was run: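 HepG2 cells transiently transfected with multiple cis-promoter-regulated reporter transcription units, so endogenous transcription factor activity is measured. Reporter mRNA read 24 hours after dosing by RT-PCR, fluorescent labelling and capillary electrophoresis; bidirectional fitting against DMSO.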
# [11] = ATG_TAL_CIS: Attagene CIS-FACTORIAL HepG2 Assay for human TAL Basal Promoter (AID 2282966); conditions: HepG2 Attagene cis-factorial TAL promoter reporter; actives raise or lower the signal;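 also: background control endpoint measuring basal TAL promoter reporter mRNA not a specific factor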
# How it was run: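 Steps: transfect HepG2 with multiple reporter transcription units; dose 24 h; isolate RNA, reverse-transcribe, PCR-amplify, label with 6-FAM, digest with HpaI; resolve by capillary electrophoresis. Bidirectional fitting against DMSO baseline.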
# [12] = ATG_TGFb_CIS: Attagene CIS-FACTORIAL HepG2 Assay for human Transforming Growth Factor (TGF) (AID 2282967); conditions: HepG2 Attagene CIS TGFb reporter, mRNA transcription; actives raise or lower the signal
# How it was run: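 Multiplexed cis-reporter HepG2 system, 24 h treatment; mRNA induction read by fluorescence after RT-PCR and CE; DMSO negative control, bidirectional curve fitting.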
# [13] = ATG_VDRE_CIS: Attagene CIS-FACTORIAL HepG2 Assay for human Vitamin D Receptor Element (VDRE) (AID 2282968); conditions: HepG2 VDRE cis-reporter transcription, actives raise or lower the signal
# How it was run: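 HepG2 cells transiently transfected with cis-element reporter units, dosed 24 h; reporter mRNA measured by RT-PCR, 6-FAM labeling, HpaI digestion and capillary electrophoresis. Activity fitted bidirectionally against DMSO baseline.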
# [14] = biological target: Estrogen receptor (Homo sapiens) (UniProt P03372); assay: ATG_ERa_TRANS: Attagene TRANS-FACTORIAL HepG2 Assay for human Estrogen Receptor alpha (ERa) (AID 2282970; active = hit-call score of the fitted dose curve at least 0.9, where 1 is the maximum); conditions: HepG2 Attagene TRANS ERa GAL4 reporter, mRNA
# Chain of Estrogen receptor (Homo sapiens) (P03372 whole entry, looked up, the tested form may be a part): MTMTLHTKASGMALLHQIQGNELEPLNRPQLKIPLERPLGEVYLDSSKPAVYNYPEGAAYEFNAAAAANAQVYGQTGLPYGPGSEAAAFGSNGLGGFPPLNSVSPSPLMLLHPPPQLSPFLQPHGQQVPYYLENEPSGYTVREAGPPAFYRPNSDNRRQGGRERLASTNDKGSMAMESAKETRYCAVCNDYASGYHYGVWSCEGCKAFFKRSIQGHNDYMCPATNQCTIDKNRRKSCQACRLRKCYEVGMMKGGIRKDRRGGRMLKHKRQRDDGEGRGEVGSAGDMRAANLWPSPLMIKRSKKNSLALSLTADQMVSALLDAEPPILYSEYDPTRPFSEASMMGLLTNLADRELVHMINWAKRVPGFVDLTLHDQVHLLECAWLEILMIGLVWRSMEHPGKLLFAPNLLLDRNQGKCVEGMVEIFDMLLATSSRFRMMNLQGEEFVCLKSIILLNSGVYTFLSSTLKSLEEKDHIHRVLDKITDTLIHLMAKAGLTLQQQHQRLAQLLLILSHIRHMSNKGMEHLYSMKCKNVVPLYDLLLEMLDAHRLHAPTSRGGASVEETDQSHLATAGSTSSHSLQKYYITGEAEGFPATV
# How it was run: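 Multiplexed cell-based reporter format in HepG2: chimeric ERa-Gal4 protein drives GAL4-UAS reporter transcription. Fluorescent reporter mRNA quantified by capillary electrophoresis 24 hours after dosing; endpoint fitted as signal gain against DMSO.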
# [15] = biological target: X-box-binding protein 1 (Homo sapiens) (UniProt P17861); assay: ATG_Xbp1_CIS: Attagene CIS-FACTORIAL HepG2 Assay for human X-box Binding Protein 1 (XBP1) (AID 2282972); conditions: HepG2 XBP1 cis-element reporter, Attagene multiplex; actives raise or lower the signal
# Chain of X-box-binding protein 1 (Homo sapiens) (P17861 whole entry, looked up): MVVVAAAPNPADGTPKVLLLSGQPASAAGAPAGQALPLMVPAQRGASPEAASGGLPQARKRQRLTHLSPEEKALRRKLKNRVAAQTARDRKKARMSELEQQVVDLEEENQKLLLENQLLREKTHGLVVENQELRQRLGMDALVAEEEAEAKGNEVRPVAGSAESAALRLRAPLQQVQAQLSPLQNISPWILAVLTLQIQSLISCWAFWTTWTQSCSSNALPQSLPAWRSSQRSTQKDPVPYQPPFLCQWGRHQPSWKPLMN
# How it was run: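 HepG2 cells transiently transfected with cis-regulated multiple reporter transcription units; endogenous transcription factor activity measured 24 hours after chemical dosing. Reporter mRNA quantified by RT-PCR, 6-FAM primer extension, HpaI digestion and capillary electrophoresis; bidirectional fitting versus DMSO.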
# [16] = ATG_M_19_TRANS: Attagene TRANS-FACTORIAL HepG2 Assay for M19 Transcription Factor (Internal Marker) (AID 2282974; active = hit-call score of the fitted dose curve at least 0.9, where 1 is the maximum); conditions: HepG2 Attagene TRANS-FACTORIAL M19 internal marker reporter
# How it was run: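 Multiplexed TRANS format: HepG2 liver cells bearing transient GAL4-UAS reporter units, chemical treatment 24 h, reporter transcripts quantified by RT-PCR plus capillary electrophoresis. DMSO defines baseline.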
# [17] = biological target: Nuclear receptor subfamily 1 group I member 3 (Homo sapiens) (UniProt Q14994); assay: ATG_CAR_TRANS: Attagene TRANS-FACTORIAL HepG2 Assay for human Constitutive Androstane Receptor (CAR) (AID 2282969; active = hit-call score of the fitted dose curve at least 0.9, where 1 is the maximum;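 also: activators raise reporter mRNA above DMSO so AC50 marks induction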); conditions: HepG2 Attagene TRANS-FACTORIAL CAR reporter
# Chain of Nuclear receptor subfamily 1 group I member 3 (Homo sapiens) (Q14994 whole entry, looked up, the tested form may be a part): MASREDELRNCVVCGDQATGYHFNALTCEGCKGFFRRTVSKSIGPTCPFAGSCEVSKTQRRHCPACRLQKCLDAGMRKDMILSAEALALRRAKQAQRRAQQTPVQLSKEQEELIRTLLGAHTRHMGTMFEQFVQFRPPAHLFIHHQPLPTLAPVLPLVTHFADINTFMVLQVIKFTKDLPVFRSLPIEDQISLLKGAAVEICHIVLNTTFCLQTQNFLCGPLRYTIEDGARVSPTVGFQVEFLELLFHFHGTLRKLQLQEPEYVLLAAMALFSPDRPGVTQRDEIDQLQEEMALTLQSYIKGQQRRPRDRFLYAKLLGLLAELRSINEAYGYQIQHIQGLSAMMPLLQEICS
# How it was run: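 HepG2 cells transiently transfected with multiplexed GAL4-UAS reporter units expressing chimeric NR-Gal4 proteins; compound exposure 24 h. Reporter mRNA measured by RT-PCR, 6-FAM labelling, HpaI digestion and capillary electrophoresis; gain-of-signal fitted against DMSO baseline.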
# [18] = ATG_GAL4_TRANS: Attagene TRANS-FACTORIAL HepG2 Assay for GAL4 (Internal Marker) (AID 2282976; active = hit-call score of the fitted dose curve at least 0.9, where 1 is the maximum); conditions: HepG2 Attagene TRANS GAL4 internal marker reporter
# How it was run: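 Liver HepG2 line bearing multiplexed GAL4-UAS reporter constructs; 24 h chemical treatment. Transcripts were quantified as fluorescent fragments on capillary electrophoresis after RT-PCR and HpaI cut, with activity fitted upward from DMSO.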
# [19] = biological target: Estrogen-related receptor gamma (Homo sapiens) (UniProt P62508); assay: ATG_ERRg_TRANS: Attagene TRANS-FACTORIAL HepG2 Assay for human Estrogen-Related Receptor gamma (ERRg) (AID 2282977; active = hit-call score of the fitted dose curve at least 0.9, where 1 is the maximum;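 also: hits increase reporter signal over DMSO so potencies reflect activators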); conditions: HepG2 Attagene TRANS reporter, ERRg transactivation
# Chain of Estrogen-related receptor gamma (Homo sapiens) (P62508 whole entry, looked up, the tested form may be a part): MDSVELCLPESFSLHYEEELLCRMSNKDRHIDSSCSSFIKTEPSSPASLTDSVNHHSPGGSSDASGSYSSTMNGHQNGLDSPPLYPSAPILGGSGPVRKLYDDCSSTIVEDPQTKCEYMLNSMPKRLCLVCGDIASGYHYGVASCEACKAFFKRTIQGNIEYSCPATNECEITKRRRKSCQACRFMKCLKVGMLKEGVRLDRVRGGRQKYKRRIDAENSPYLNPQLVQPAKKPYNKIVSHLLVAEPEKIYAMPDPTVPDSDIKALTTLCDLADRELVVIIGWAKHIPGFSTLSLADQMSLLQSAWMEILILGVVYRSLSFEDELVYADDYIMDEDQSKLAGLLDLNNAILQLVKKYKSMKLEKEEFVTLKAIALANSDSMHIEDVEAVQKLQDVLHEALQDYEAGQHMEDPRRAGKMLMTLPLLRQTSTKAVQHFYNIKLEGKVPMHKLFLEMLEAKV
# How it was run: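 HepG2 cells transiently transfected with multiplexed GAL4-UAS reporter units and chimeric NR-Gal4 constructs were exposed to test chemicals for 24 h. Reporter mRNA was measured by RT-PCR, 6-FAM primer extension, HpaI digestion and capillary electrophoresis; gain-of-signal versus DMSO.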
structure (smiles),measurement,setting,value
CC1COc2ccccc2N1C(=O)C(Cl)Cl (stereo unspecified),AC50,[1],26.7 µM (active)
same,AC50,[2],26.6 µM (active)
same,outcome,[3],inactive
same,outcome,[4],inactive
same,outcome,[5],inactive
same,outcome,[6],inactive
same,outcome,[7],inactive
same,outcome,[8],inactive
same,outcome,[9],inactive
same,outcome,[10],inactive
same,outcome,[11],inactive
same,outcome,[12],inactive
same,AC50,[13],17.7 µM (active)
same,outcome,[14],inactive
same,outcome,[15],inactive
same,outcome,[16],inactive
CNCCCC12CCC(c3ccccc31)c1ccccc12,AC50,[1],17.4 µM (active)
same,outcome,[2],inactive
same,outcome,[3],inactive
same,outcome,[4],inactive
same,outcome,[5],inactive
same,outcome,[6],inactive
same,outcome,[7],inactive
same,outcome,[8],inactive
same,outcome,[9],inactive
same,AC50,[10],18.5 µM (active)
same,outcome,[11],inactive
same,outcome,[12],inactive
same,AC50,[13],15 µM (active)
same,outcome,[14],inactive
same,AC50,[15],14.9 µM (active)
CCCCCCCCCCCCCCCCCC(=O)OCC(CC)CCCC (stereo unspecified),outcome,[1],inactive
same,outcome,[2],inactive
same,outcome,[3],inactive
same,outcome,[4],inactive
same,outcome,[5],inactive
same,outcome,[6],inactive
same,outcome,[7],inactive
same,outcome,[8],inactive
same,outcome,[9],inactive
same,outcome,[10],inactive
same,outcome,[11],inactive
same,outcome,[12],inactive
same,outcome,[13],inactive
same,outcome,[17],inactive
same,outcome,[15],inactive
same,outcome,[16],inactive
same,outcome,[18],inactive
CC(C)=CCO,outcome,[1],inactive
same,AC50,[2],47.2 µM (active)
same,outcome,[3],inactive
same,outcome,[4],inactive
same,outcome,[5],inactive
same,outcome,[6],inactive
same,outcome,[7],inactive
same,outcome,[8],inactive
same,outcome,[9],inactive
same,outcome,[10],inactive
same,outcome,[11],inactive
same,outcome,[12],inactive
same,outcome,[13],inactive
same,outcome,[14],inactive
same,outcome,[15],inactive
CC(=O)OCC=Cc1ccccc1,outcome,[1],inactive
same,AC50,[2],32.1 µM (active)
same,outcome,[3],inactive
same,outcome,[4],inactive
same,outcome,[5],inactive
same,outcome,[6],inactive
same,outcome,[7],inactive
same,outcome,[8],inactive
same,outcome,[9],inactive
same,outcome,[10],inactive
same,outcome,[11],inactive
same,outcome,[12],inactive
same,outcome,[13],inactive
same,outcome,[17],inactive
same,outcome,[15],inactive
same,outcome,[16],inactive
same,outcome,[19],inactive
Cc1cccc(C)c1C,outcome,[1],inactive
same,outcome,[2],inactive
same,outcome,[3],inactive
same,outcome,[4],inactive
same,outcome,[5],inactive
same,outcome,[6],inactive
same,outcome,[7],inactive
same,outcome,[8],inactive
same,outcome,[9],inactive
same,outcome,[10],inactive
same,outcome,[11],inactive
same,outcome,[12],inactive
same,outcome,[13],inactive
same,outcome,[17],inactive
same,outcome,[15],inactive
O=P(c1ccccc1)(c1ccccc1)c1ccccc1,outcome,[1],inactive
same,AC50,[2],5.59 µM (active)
same,outcome,[3],inactive
same,outcome,[4],inactive
same,outcome,[5],inactive
same,outcome,[6],inactive
same,outcome,[7],inactive
same,outcome,[8],inactive
same,outcome,[9],inactive
same,outcome,[10],inactive
same,outcome,[11],inactive
same,outcome,[12],inactive
same,AC50,[13],13.1 µM (active)
same,outcome,[17],inactive
same,outcome,[14],inactive
same,outcome,[15],inactive
CC(=O)c1c(C)cc(C(C)(C)C)cc1C,outcome,[1],inactive
same,AC50,[2],27.1 µM (active)
same,outcome,[3],inactive
same,outcome,[4],inactive
same,outcome,[5],inactive
same,outcome,[6],inactive
same,outcome,[7],inactive
same,outcome,[8],inactive
same,outcome,[9],inactive
same,outcome,[10],inactive
same,outcome,[11],inactive
same,outcome,[12],inactive
same,outcome,[13],inactive
same,outcome,[17],inactive
same,outcome,[15],inactive
